The values below come from PubChem BioAssay (NCI).

Compounds without any hit were thinned out: in the full panel of roughly 83,000, 20% have a hit.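 Negative percent growth values reflect cell death: -40 means 40% of the cells present at the start died, and -100 means all died.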 Activity calls are given as the source filed them. The calls were made as follows: active = growth percent below 10; inactive = the rest.

This experiment relates to SK-MEL-5 melanoma. Description: NCI-60 one-dose screen, 48 h (100 = growth as untreated, 0 = no growth, -100 = all killed). The note with it: 10 µM unless noted.
With `NC(=O)N1N=C(c2cc3ccccc3oc2=O)CC1c1cn(-c2ccccc2)nc1-c1ccc(Cl)cc1` (stereo unspecified), the growth is 19.5% (inactive).

On to `COc1cnc2c(c1)C(=O)c1c-2n(CCCNCC2CC2)c(=O)c2cc(F)ccc12`, for which the growth was -82.8% (active).

On to `O=C(Nc1cc(F)cc2cccnc12)c1cnc(N2CCOCC2)cn1`, for which the growth is 83.5% (inactive).

With `O=C1[C@H]2Cc3c([nH]c4ccccc34)[C@@H](c3c(Cl)cccc3Cl)N2C(=O)CN1C1CCN(Cc2ccccc2)CC1`, the growth was 84.6% (inactive).

Take `COc1cc(/C=N/n2cnc3oc(-c4ccccc4)cc3c2=N)cc(CN2CCN(C)CC2)c1O`: the growth was 87.9% (inactive).

Turning to `Oc1ccc(-c2nnc(SCc3ccc(O)c4ncccc34)n2-c2ccccc2)cc1`, the growth was -44.6% (active).

In the case of `CN(C)C(=O)c1ccccc1-n1cnc2ccccc2c1=O`, the growth was 101% (inactive).

Consider `Oc1ccc(CSc2nnc(-c3ccc(Cl)cc3)o2)c2cccnc12`, for which the growth was 11.1% (inactive).

Turning to `NNC(=O)c1sc2nc(-c3cnccn3)cc(-c3cccs3)c2c1N`, the growth is 97.2% (inactive).

On to `COc1ccc(OC)c([C@H]2c3[nH]c4ccccc4c3C[C@H]3C(=O)N(CCCCCCC(=O)NO)CC(=O)N23)c1`, for which the growth is 86.8% (inactive).

On to `CCCCCCCCNC(=O)c1ccc(Cn2c(CCCC)nc3c(N)nc4ccccc4c32)cc1`, for which the growth is -96.8% (active).

For `O=C1[C@@H]2Cc3c([nH]c4ccccc34)[C@H](c3c(Cl)cccc3Cl)N2C(=O)CN1C1CCN(Cc2c(F)cccc2F)CC1`, the growth is 53.4% (inactive).

For the compound `O=C(CCCCCCN1CC(=O)N2[C@@H](c3cccc(Cl)c3)c3[nH]c4ccccc4c3C[C@H]2C1=O)NO`, the growth was 33.6% (inactive).

Turning to `CC(C)N=C(N/C(N)=N/c1nc2ccccc2s1)NC(C)C`, the growth is 62.5% (inactive).

Turning to `CCCCOc1ccc(S(=O)(=O)N2CCN(c3nccc(N4CCOCC4)n3)CC2)cc1`, the growth was 46.8% (inactive).

With `O=[N+]([O-])c1ccc(-c2nnc(SCc3ccc(O)c4ncccc34)n2-c2ccccc2)cc1`, the growth is 1.12% (active).

Consider `Cc1ccc(Nc2ncnc3c2c(C)nn3-c2ccc([N+](=O)[O-])cc2)cc1`, for which the growth was 92.9% (inactive).

As for `COc1cc2cc(Oc3ccc(NC(=O)Nc4cc(C(F)(F)F)cc(C(F)(F)F)c4)cc3)c(C)nc2cc1OCCN(C)C`, the growth is 102% (inactive).

Consider `COc1cc2cc(Oc3ccc(NC(=O)Nc4cccc(C(F)(F)F)c4)cc3)c(C)nc2cc1OCCN(C)C`, for which the growth was 81.2% (inactive).

For the compound `N/C(=N\c1nc2ccc([N+](=O)[O-])cc2s1)C(Cl)(Cl)Cl`, the growth is 83.8% (inactive).

For `Nc1ccc(-c2nnc(SCc3ccc(O)c4ncccc34)o2)cc1`, the growth is -20.5% (active).

Take `Nc1c(C(=O)c2ccccc2)sc2nc(-c3cnccn3)cc(-c3cccs3)c12`: the growth was 103% (inactive).

On to `C/C(=C(/C)C1CC1CCN(C(=O)c1ccccn1)S(=O)(=O)c1ccc(C)cc1)C1CCCCC1` (stereo unspecified), for which the growth was 78.6% (inactive).

For `Oc1ccc(CSc2nnc(-c3ccccc3)n2-c2ccccc2)c2cccnc12`, the growth was -22% (active).

As for `Oc1ccc(CSc2nnc(-c3ccc(Oc4ccccc4)cc3)n2-c2ccccc2)c2cccnc12`, the growth was -24.1% (active).

Regarding `O=C(CSc1ccc(-c2nc3ccccc3[nH]2)cn1)N1CCN(c2ccccc2F)CC1`, the growth is -32.7% (active).

Take `COc1cc2cc(Oc3ccc(NC(=O)c4cccc(C(F)(F)F)c4)cc3)c(C)nc2cc1OCCN(C)C`: the growth was -7.47% (active).

For the compound `CCCC(=O)NC(c1cccnc1)c1cc(C(C)=O)c2cccnc2c1O` (stereo unspecified), the growth is 0.739% (active).

For the compound `O=C(CCCCCCN1CC(=O)N2[C@@H](c3ccc(Cl)c(F)c3)c3[nH]c4ccccc4c3C[C@H]2C1=O)NO`, the growth was 86% (inactive).

As to `O=C1NC(=O)/C(=C/c2ccc(OCc3cc4ccccc4nc3Cl)cc2)S1`, the growth is 84.4% (inactive).

Regarding `O=C(O)c1ccc(-n2cc(CNc3ccc(F)cc3)c(-c3ccc(C(F)(F)F)cc3)n2)cc1`, the growth was 67.9% (inactive).

With `Oc1ccc(CSc2nnc(-c3ccncc3)o2)c2cccnc12`, the growth is -51.3% (active).

In the case of `Oc1ccc(CSc2nnc(-c3ccncc3)n2-c2ccccc2)c2cccnc12`, the growth was 1.83% (active).

`Oc1ccc(CSc2nnc(-c3cnccn3)n2-c2ccccc2)c2cccnc12`: the growth was -22.6% (active).

As for `O=C(COc1ccc(/C=C2\SC(=O)NC2=O)cc1)Nc1ccc(C(=O)/C=C/c2cc3ccccc3nc2Cl)cc1`, the growth was 33.5% (inactive).

For `COc1ccc(N2CCN(C(=O)CSc3ccc(-c4nc5cc(C)c(C)cc5[nH]4)cn3)CC2)cc1`, the growth is 3.13% (active).
